Activity calls are given as the source filed them.
Assays:
[1] = E. coli DRC41 culture turbidity changes, primary screen, E. coli filamentation inducer project, strain DRC41, OD650, 48 h (AID 1152);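 further: E. coli MC1000 strain DRC41 lacking acrAB efflux pump and sulA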; details: E. coli DRC41 (acrAB sulA), higher = more signal, called active from +8 up or from −8 down
[2] = small-molecule binders of probe aLefty1, primary screen, biochemical, small-molecule microarray, 635/667 nm fluorescence (AID 1153); details: higher = more signal;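 further: score merges spot fluorescence with signal-to-noise ratio from the scanned slide images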
[3] = PSAC antagonists in infected red cells, primary screen, cell-based, P. falciparum Indochina, OD700, 1 h (AID 1154); details: P. falciparum Indochina infected RBC osmotic lysis, higher = more signal, called active from +8 up or from −8 down
[4] = PSAC antagonists in infected red cells, primary screen, cell-based, P. falciparum Indochina, OD700, 2 h (AID 1155);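 further: lysis reports solute entry through the parasite surface anion channel PSAC; channel blockers reduce lysis of infected cells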; details: P. falciparum Indochina infected erythrocytes, osmotic lysis OD700; higher = more signal, called active from +8 up or from −8 down
[5] = osmotic lysis modulators in infected erythrocytes, primary screen, PSAC antagonist project, cell-based, P. falciparum Indochina, OD700, 3 h (AID 1156); details: higher = more signal, called active from +8 up or from −8 down
[6] = PSAC antagonists in infected red cells, primary screen, cell-based, P. falciparum Indochina, OD700, 18 h (AID 1157); details: P. falciparum Indochina infected erythrocytes, osmotic lysis OD700, 18 h; higher = more signal, called active from +8 up or from −8 down
[7] = modulators of S6 phosphorylation in cells, primary screen, cell-based, A549, cytoblot, luminescence, serum-stimulated (AID 1158); details: A549 phospho-S6 cytoblot, 5 h, higher = more signal;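 further: serum-stimulated A549 lung adenocarcinoma cells; signal is phosphorylated S6 detected by cytoblot immunostaining with HRP secondary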
[8] = target: NADPH oxidase 2 (Homo sapiens) (UniProt P04839); assay: NOX2-dependent H2O2 signal modulators, primary screen, NOX inhibitor project, cell-based, HEK293-NOX2, PMA-stimulated, Amplex Red fluorescence (AID 1159); details: 45 min, higher = more signal, called active from +8 up or from −8 down; further: test concentration not given here
Sequence of NADPH oxidase 2 (Homo sapiens) (P04839 whole entry, looked up): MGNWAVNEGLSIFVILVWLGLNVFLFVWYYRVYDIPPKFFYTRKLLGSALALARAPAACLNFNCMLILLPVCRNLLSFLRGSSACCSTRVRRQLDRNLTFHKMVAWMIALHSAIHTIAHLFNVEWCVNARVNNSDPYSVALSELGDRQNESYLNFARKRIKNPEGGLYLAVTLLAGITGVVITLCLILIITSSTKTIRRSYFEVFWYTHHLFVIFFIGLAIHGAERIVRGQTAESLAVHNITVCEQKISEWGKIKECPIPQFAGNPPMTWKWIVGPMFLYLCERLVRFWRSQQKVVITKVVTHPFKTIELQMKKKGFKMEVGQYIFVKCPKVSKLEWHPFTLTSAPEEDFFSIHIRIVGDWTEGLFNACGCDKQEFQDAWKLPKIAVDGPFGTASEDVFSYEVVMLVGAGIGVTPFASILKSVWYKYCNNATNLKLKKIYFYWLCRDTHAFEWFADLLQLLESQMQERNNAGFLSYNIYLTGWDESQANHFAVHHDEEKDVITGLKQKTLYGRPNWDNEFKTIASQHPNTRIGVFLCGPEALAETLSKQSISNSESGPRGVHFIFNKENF

[9] = target: NADPH oxidase 4 (Homo sapiens) (UniProt Q9NPH5); assay: NOX4-dependent H2O2 signal modulators, primary screen, NOX inhibitor project, cell-based, HEK293-NOX4, tetracycline-induced, Amplex Red fluorescence (AID 1160); details: 45 min, higher = more signal, called active from +8 up or from −8 down
Sequence of NADPH oxidase 4 (Homo sapiens) (Q9NPH5 whole entry, looked up): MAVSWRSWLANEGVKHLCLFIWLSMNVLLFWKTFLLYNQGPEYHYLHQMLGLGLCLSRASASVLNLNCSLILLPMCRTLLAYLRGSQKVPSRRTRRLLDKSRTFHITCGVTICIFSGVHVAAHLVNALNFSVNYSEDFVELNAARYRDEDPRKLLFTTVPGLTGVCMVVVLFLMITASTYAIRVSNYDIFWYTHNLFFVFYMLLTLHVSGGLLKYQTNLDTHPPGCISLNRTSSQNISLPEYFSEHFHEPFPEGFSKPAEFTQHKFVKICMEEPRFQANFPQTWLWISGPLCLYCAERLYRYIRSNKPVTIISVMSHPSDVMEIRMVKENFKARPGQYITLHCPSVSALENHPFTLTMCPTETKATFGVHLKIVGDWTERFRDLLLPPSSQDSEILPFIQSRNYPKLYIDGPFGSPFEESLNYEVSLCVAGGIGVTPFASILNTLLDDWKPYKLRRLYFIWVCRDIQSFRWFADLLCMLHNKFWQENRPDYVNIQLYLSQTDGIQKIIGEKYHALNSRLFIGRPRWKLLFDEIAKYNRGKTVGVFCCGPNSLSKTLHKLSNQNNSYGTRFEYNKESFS

[10] = target: NADPH oxidase 5 (Homo sapiens) (UniProt Q96PH1); assay: NOX5-dependent H2O2 signal modulators, primary screen, NOX inhibitor project, cell-based, HEK293-NOX5, Amplex Red fluorescence (AID 1161); details: HEK293-NOX5, ionomycin, 45 min, higher = more signal
Sequence of NADPH oxidase 5 (Homo sapiens) (Q96PH1 whole entry, looked up): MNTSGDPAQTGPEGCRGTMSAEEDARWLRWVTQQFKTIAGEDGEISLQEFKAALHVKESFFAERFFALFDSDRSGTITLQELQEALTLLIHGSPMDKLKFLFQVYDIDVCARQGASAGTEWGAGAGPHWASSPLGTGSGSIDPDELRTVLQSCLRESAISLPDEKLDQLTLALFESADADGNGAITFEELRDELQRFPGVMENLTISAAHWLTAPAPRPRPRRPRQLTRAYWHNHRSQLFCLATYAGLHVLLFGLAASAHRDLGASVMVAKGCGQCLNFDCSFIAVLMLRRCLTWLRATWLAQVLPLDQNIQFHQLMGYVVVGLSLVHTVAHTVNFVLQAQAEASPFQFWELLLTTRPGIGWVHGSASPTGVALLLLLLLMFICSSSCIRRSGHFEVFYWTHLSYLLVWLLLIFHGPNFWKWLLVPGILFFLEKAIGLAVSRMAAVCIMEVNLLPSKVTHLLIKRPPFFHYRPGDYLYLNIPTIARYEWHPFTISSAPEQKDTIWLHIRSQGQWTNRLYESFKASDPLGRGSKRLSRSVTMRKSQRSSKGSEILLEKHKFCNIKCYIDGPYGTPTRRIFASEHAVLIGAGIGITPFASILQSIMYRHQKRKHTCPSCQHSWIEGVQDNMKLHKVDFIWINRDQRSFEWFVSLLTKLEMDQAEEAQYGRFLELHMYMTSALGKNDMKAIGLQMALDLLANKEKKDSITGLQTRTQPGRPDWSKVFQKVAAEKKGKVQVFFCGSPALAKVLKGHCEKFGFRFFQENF

[11] = A549 cell viability effects, profiling panel, calcein-AM fluorescence, 48 h, basal (AID 1162); details: higher = more signal; further: test concentration not given here
[12] = adipocyte viability effects, profiling panel, cell-based, 3T3-L1 adipocytes, calcein-AM fluorescence, 48 h, basal (AID 1163); details: 3T3-L1 adipocytes viability, higher = more signal; further: test concentration not given here
[13] = HepG2 cell viability effects, profiling panel, calcein-AM fluorescence, 48 h, basal (AID 1164); details: higher = more signal; further: test concentration not given here
[14] = MM1S cell viability effects, profiling panel, calcein-AM fluorescence, 48 h, basal (AID 1165); details: higher = more signal;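 further: viability of MM1S multiple myeloma cells under basal unstimulated conditions; test concentration not given here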
[15] = basal RPMI8226 viability, no added stimulus, profiling panel, cell-based, calcein-AM fluorescence, 48 h, PK04 Diversity Set (AID 1166); details: RPMI8226 myeloma viability, higher = more signal;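 further: cells grown under basal conditions without added stimulus; test concentration not given here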
[16] = basal HepG2 mitochondrial membrane potential changes, profiling panel, cell-based, JC-1 fluorescence, 24 h, 100 nL compound (AID 1167); details: higher = more signal; further: test concentration not given here
[17] = basal 3T3-L1 adipocyte mitochondrial potential changes, profiling panel, cell-based, JC-1 fluorescence, 3T3-L1 adipocytes, 24 h, 100 nL compound (AID 1168); details: JC-1 mitochondrial fluorescence, higher = more signal, called active from +8 up or from −8 down; further: test concentration not given here
[18] = basal RPMI8226 mitochondrial membrane potential changes, profiling panel, cell-based, JC-1 fluorescence, 24 h, 100 nL compound (AID 1169); details: RPMI8226 myeloma, JC-1 mitochondrial potential fluorescence, higher = more signal; further: test concentration not given here
[19] = basal MM1S mitochondrial membrane potential changes, profiling panel, cell-based, JC-1 fluorescence, 24 h, 100 nL compound (AID 1170); details: higher = more signal; further: test concentration not given here
[20] = A549 lung cancer cell viability effects, profiling panel, resazurin fluorescence, 24 h, PK04 Diversity Set (AID 1171); details: higher = more signal, called active from +8 up or from −8 down; further: test concentration not given here

Structure (SMILES) | z-score [1] | composite z-score [2] | z-score [3] | z-score [4] | z-score [5] | z-score [6] | z-score [7] | z-score [8] | z-score [9] | z-score [10] | z-score [11] | z-score [12] | z-score [13] | z-score [14] | z-score [15] | z-score [16] | z-score [17] | z-score [18] | z-score [19] | z-score [20]
COc1ccc([Si](C)(C)[C@@H]2[C@@H](CC(=O)N3CCC[C@H]3CO)O[C@]3(C(=O)N(Cc4cccc(N5CCC5=O)c4)c4ccccc43)[C@H]2C)cc1 | 0.313 (inactive) | 0.792 | 4.64 (inactive) | 0.838 (inactive) | -0.745 (inactive) | 0.496 (inactive) | -0.0355 | 2.1 (inactive) | 1.29 (inactive) | 4.02 | -0.208 | -1.34 | -4.16 | -2.71 | -4.33 | -0.729 | 0.999 (inactive) | -1 | -2.19 | -1.39 (inactive)
C#C[C@@H]1Oc2ccccc2S(=O)(=O)N2CCC[C@H]12 | -1.16 (inactive) | 0.149 | 0.217 (inactive) | 0.676 (inactive) | -0.0722 (inactive) | 0.107 (inactive) | -0.222 | 0.0921 (inactive) | -1.48 (inactive) | -0.194 | -0.244 | -0.0897 | -0.48 | 0.0671 | -1.71 | -0.998 | 0.121 (inactive) | 0.51 | 0.193 | -0.884 (inactive)
CO[C@@H]1COC(=O)CCC[C@@H](C)[C@H](OC)COC(=O)CCC[C@H]1C | -0.665 (inactive) | -0.0933 | 0.553 (inactive) | 0.637 (inactive) | 0.719 (inactive) | 0.49 (inactive) | -0.918 | 0.545 (inactive) | 0.567 (inactive) | 0.031 | -0.378 | -0.465 | -0.125 | -0.197 | 0.239 | -0.075 | -0.996 (inactive) | 0.822 | -0.162 | 0.183 (inactive)
CC(C)c1ccc(NN2C(C(O)c3ccc4c(c3)OCO4)C=CC3C(=O)N(c4ccccc4)C(=O)C32)cc1 (stereo not given) | -0.481 (inactive) | -0.0593 | 1.76 (inactive) | 1 (inactive) | 0.126 (inactive) | 0.778 (inactive) | -0.467 | -0.488 (inactive) | -0.912 (inactive) | -0.752 | -0.842 | -0.293 | 0.367 | -0.911 | -0.369 | -1.53 | -0.462 (inactive) | 0.337 | 0.186 | -0.616 (inactive)
O=C1CCCC=C1C(O)CCOCc1ccccc1 (stereo not given) | -1.7 (inactive) | -0.342 | 0.427 (inactive) | -0.127 (inactive) | 0.452 (inactive) | -0.118 (inactive) | -0.235 | 1.18 (inactive) | 0.45 (inactive) | -0.00615 | -0.43 | 0.0411 | -0.457 | -1.42 | 0.452 | -0.667 | 0.0503 (inactive) | 0.215 | 0.527 | -0.323 (inactive)
CCCC[C@@H]1C[C@H]1[C@@H](NS(=O)(=O)c1cccc2cccnc12)c1ccc(-c2ccccc2)cc1 | -1.29 (inactive) | 0.0217 | 1.58 (inactive) | 0.985 (inactive) | 0.336 (inactive) | 0.764 (inactive) | -0.464 | 0.0564 (inactive) | -1.29 (inactive) | 1.21 | -1.11 | -1.08 | -0.0369 | 0.252 | 0.0748 | -1.13 | -0.43 (inactive) | -0.214 | -1.49 | 0.239 (inactive)
COc1ccc(O[C@@H]2[C@H](O)CO[C@H]2C=CC#Cc2ccccc2)cc1 | -0.939 (inactive) | -0.147 | 2.74 (inactive) | 0.488 (inactive) | 0.356 (inactive) | 0.0508 (inactive) | -0.367 | 0.0749 (inactive) | 1.23 (inactive) | 1.46 | -0.128 | 0.392 | 0.0395 | -2.54 | -0.0849 | -0.445 | -0.403 (inactive) | 0.617 | 0.113 | 0.357 (inactive)
O=C(CS)NCCCCCNC(=O)[C@H]1C[C@H]2C(=O)N3CCC[C@H]3C(=O)N2[C@H]1c1cccc(OCCO)c1 | -0.0612 (inactive) | 0.315 | 3.12 (inactive) | 0.55 (inactive) | -2.35 (inactive) | 0.35 (inactive) | 0.345 | 1.45 (inactive) | 0.557 (inactive) | 0.557 | 0.631 | -0.367 | 0.432 | -0.0388 | -0.198 | 2.21 | 0.0249 (inactive) | -0.736 | -0.419 | 0.477 (inactive)
C=C(/C(=C/C[C@H](OC(C)=O)c1ccc(OCCO)cc1)c1cnc2ccccc2c1)C(C)C | 1.02 (inactive) | -0.314 | 12.8 (active) | 1.64 (inactive) | 1.56 (inactive) | 0.749 (inactive) | 0.268 | -2.21 (inactive) | -0.569 (inactive) | -1.8 | 0.207 | 1.03 | -0.427 | -0.753 | 0.383 | 1.56 | -0.449 (inactive) | -0.416 | 0.0674 | 1.76 (inactive)

— PubChem BioAssay
